From PubChem BioAssay AID720597 (Broad Institute, 2013)
Measured potencies and affinities stand elsewhere. Active and inactive are the calls of the source.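 Rule for the calls: active = fitted half-maximal dose no more than twice the top valid tested dose, for compounds that lower signal; inconclusive = fit invalid, or curve flat with activity between -70 and -30; inactive = potency past limit, curve flat within ±30, or signal increasing.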

Molecular target: NAD-dependent protein deacylase sirtuin-5, mitochondrial (Homo sapiens) (UniProt Q9NXA8)
Sequence (Q9NXA8 whole entry, looked up): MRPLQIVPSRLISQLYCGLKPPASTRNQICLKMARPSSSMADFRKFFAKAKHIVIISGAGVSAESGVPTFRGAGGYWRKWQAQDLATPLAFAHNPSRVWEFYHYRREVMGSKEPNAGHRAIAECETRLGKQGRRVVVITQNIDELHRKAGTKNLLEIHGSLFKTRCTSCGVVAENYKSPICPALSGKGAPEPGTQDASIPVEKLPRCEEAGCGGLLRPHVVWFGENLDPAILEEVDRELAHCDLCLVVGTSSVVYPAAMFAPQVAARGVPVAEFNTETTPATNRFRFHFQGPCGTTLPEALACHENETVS
Test: blockers of sirtuin-5 peptide desuccinylation – biochemical, fluorescence imaging, cherry-pick, set 6, dose response (AID 720597);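 note: lower AMC signal can also come from blocking the trypsin step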
Details: Purified SirT5, succinyl-peptide-AMC/trypsin fluorescence; series mostly up to 15 µM

outcome, inactive:
CCCC(=O)Nc1ccc2c(c1)OC[C@@H](C)N(Cc1ccccc1OC)C[C@@H](C)[C@H](OC)CN(C)C2=O
C[C@@H]1CN([C@H](C)CO)S(=O)(=O)c2ccc(C#Cc3cccc(F)c3)cc2O[C@@H]1CN(C)CC1CC1
C[C@@H]1CCCCO[C@H](CN(C)C(=O)Nc2ccc(C(F)(F)F)cc2)[C@H](C)CN([C@@H](C)CO)C(=O)c2cc(NS(=O)(=O)c3ccc(Cl)cc3)ccc2O1
Cc1ccc(S(=O)(=O)Nc2ccc3c(c2)C(=O)N([C@@H](C)CO)C[C@H](C)[C@@H](CN(C)C(=O)Nc2ccc(C(F)(F)F)cc2)OCCCC[C@@H](C)O3)cc1
COc1ccc(S(=O)(=O)Nc2ccc3c(c2)C(=O)N([C@@H](C)CO)C[C@H](C)[C@H](CN(C)Cc2ccc(C(F)(F)F)cc2)OCCCC[C@@H](C)O3)cc1
Cc1ccc(S(=O)(=O)N(C)C[C@H]2OCCCC[C@H](C)Oc3ccc(NS(=O)(=O)c4ccc(F)cc4)cc3C(=O)N([C@H](C)CO)C[C@@H]2C)cc1
Cc1ccc(-c2cnc3c(c2)C(=O)N([C@H](C)CO)C[C@H](C)[C@@H](CN(C)Cc2ccccc2F)O3)cc1
C[C@@H]1CN([C@@H](C)CO)S(=O)(=O)c2ccc(C#Cc3ccccc3)cc2O[C@H]1CN(C)C(=O)C1CC1
C[C@@H]1CCCCO[C@@H](CN(C)Cc2ccc(C(F)(F)F)cc2)[C@H](C)CN([C@@H](C)CO)C(=O)c2cc(NS(=O)(=O)c3ccccc3)ccc2O1
